NPC1 prom act: qHTS Assay for NPC1 Promoter Activators; Huh7 NPC1 promoter luciferase reporter, 24 h; Potency, µM (doses to about 9.22 µM), for the others: at the highest dose activation, hits mostly activators; 2.4% of 320,000 active; AID 485313, 2010; also: % of control where 0% means no effect; nearly all actives have a fitted effect of over 60% in size
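Quantitative HTS used a cell-based reporter: Huh7 cells stably bearing the NPC1 promoter upstream of luciferase were treated with compounds for 24 h, and promoter activation was read as luminescence.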
FLuc counter: qHTS profiling assay for firefly luciferase inhibitor/activator using purifed enzyme and Km concentrations of substrates (counterscreen for miR-21 project); 6.9% of 360,000 active; Luciferin 4-monooxygenase (Photinus pyralis), P08659; purified FLuc, Km substrates, luminescence inhibition; Potency, µM (series often up to 57.5 µM), for the others: top-dose activity change, negative = inhibition, most hits filed as inhibitors;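 also: plate controls were vehicle for no effect and reference inhibitor for full effect; nearly all actives have a fitted effect of over 55% in size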
Target sequence (P08659 whole entry, looked up): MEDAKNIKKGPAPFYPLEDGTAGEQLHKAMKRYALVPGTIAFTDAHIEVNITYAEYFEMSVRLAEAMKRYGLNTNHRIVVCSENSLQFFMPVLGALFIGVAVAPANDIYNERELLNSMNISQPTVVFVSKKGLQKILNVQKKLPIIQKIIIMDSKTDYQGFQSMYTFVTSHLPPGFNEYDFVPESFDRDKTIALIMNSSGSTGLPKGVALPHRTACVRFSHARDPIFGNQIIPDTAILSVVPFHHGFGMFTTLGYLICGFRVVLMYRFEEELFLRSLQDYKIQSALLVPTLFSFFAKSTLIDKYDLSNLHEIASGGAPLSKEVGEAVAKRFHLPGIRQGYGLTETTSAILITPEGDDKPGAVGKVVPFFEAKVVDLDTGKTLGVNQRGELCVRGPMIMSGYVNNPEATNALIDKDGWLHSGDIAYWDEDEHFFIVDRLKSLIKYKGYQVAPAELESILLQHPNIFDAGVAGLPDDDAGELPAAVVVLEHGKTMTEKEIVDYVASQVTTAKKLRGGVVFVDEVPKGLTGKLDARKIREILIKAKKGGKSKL
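Biochemical qHTS of compounds, final roughly 60 µM downward over six points, against 10 nM purified firefly luciferase using Km concentrations of substrates (10 uM D-luciferin, 10 uM ATP) in Tris acetate pH 7.5 buffer; luminescence output.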
Rab9 prom act: qHTS Assay for Rab9 Promoter Activators; Huh7 Rab9 promoter-luciferase reporter, luminescence, 24 h; Potency, µM (doses to about 9.22 µM), for inactives: at the highest dose activation, negative = inhibition, actives largely listed as activators; 2.8% of 320,000 active; AID 485297, 2010; also: % of control where 0% means no effect; nearly all actives have a fitted effect of over 60% in size
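Promoter activation is measured as luciferase luminescence in Huh7 cells stably transfected with a Rab9 promoter–luciferase construct, following 24 h compound exposure at 37 °C and 10 min reagent incubation at ambient temperature.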
ELG1 DNA repair: qHTS screen for small molecules that inhibit ELG1-dependent DNA repair in human embryonic kidney (HEK293T) cells expressing luciferase-tagged ELG1; HEK293T ELG1-luciferase reporter, luminescence, 16 h; DNA damage induced by 5-fluorouridine; Potency, µM (series often up to 46.1 µM), without a hit: at the highest dose activity change, negative = inhibition, most hits filed as inhibitors; 2.3% of 330,000 active; AID 504467, 2011; also: % is scaled to controls: 0 for no effect and ±100 for the full control effect; nearly all actives have a fitted effect of over 55% in size
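Luminescence from the luciferase reporter, measured 30 min after ONE-Glo reagent at room temperature, was the read-out. Beforehand, 2,000 cells per well were exposed for 16 hr at 37 °C to 5-fluorouridine together with compound or vehicle.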
SMN2 splice up: qHTS Assay for Enhancers of SMN2 Splice Variant Expression; HEK293 SMN2-luciferase splicing reporter, luminescence, 30-36 h; Potency, µM (highest dose often 46.1 µM), without a hit: at the top dose activity change, positive = activation, most hits filed as activators; 2.8% of 210,000 active; also: % of control where 0% means no effect; nearly all actives have a fitted effect of over 55% in size
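HEK293 cells carry an SMN2 minigene-luciferase reporter in which exon 7 inclusion puts luciferase in frame. Cells were seeded at 2000 cells/well, attached for 10-12 hours, then exposed to compounds for 30-36 hours at 37C before ONE-Glo luminescence.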
ELG1 genotox: qHTS screen for small molecules that induce genotoxicity in human embryonic kidney (HEK293T) cells expressing luciferase-tagged ELG1. HEK293T ELG1-luciferase reporter, luminescence, 16 h. Potency, µM (top dose mostly 46 µM), for the others: at the top dose activity change, positive = activation, actives largely listed as activators. 1.3% of 330,000 active. AID 504466, 2011; also: % of control where 0% means no effect; nearly all actives have a fitted effect of over 60% in size
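HEK293T cells expressing luciferase-tagged ELG1 were exposed to compound or DMSO vehicle for 16 hr at 37 °C and 5% CO2. Luciferase activity was then measured with ONE-Glo after 30 min at room temperature.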
* marks the source's active call; other numbers are inactive results; u = inconclusive; x = not tested or not shown; [ ] = dose if it differs, or a comment. Hits are enriched below; roughly 9.2% of the tested compounds scored in any of these assays. Calls follow the shape of the dose curve; as a rule, active = well fitted curve in the direction sought with a large enough effect; inconclusive = small, poorly fitted or top-dose-only effect, or another doubt; inactive = no such curve, though single readings can be large; an effect the other way counts as inactive or inconclusive. Potency is read from the fitted curve at half-maximal effect.

SMILES | NPC1 prom act | FLuc counter | Rab9 prom act | ELG1 DNA repair | SMN2 splice up | ELG1 genotox
CSc1cccc(NC(=O)c2ccc3c(c2)CCCN3S(C)(=O)=O)c1 | x | 12µM* | x | x | -11% | x
COc1ccc(-c2csc(N(CC(C)C)C(=O)c3ccco3)n2)cc1 | -2% | 0% | 2% | 15% | x | 0%
COc1ccc(C(=O)Nc2cccc(C(=O)N3CCCCC3)c2)cc1 | 14% | 15µM* | 11% | 7% | x | 2%
O=Cc1ccc(OC(=O)/C=C/c2ccccc2)cc1 | -1% | 19µM* | 5% | 1% | x | 1%
Cc1csc2nc(COc3ccccc3NC(=O)c3ccccc3Cl)cc(=O)n12 | x | -7% | x | x | 6% | x
OC[C@@H](O)CN1CCN(c2ccccc2)CC1 | x | x | x | x | 9%[20.6 µM] | x
COc1ccc(C=C2c3ccccc3C(=O)c3ccccc32)c(OC)c1 | -6% | -4% | -24% | 23µM* | x | u
COc1cccc(NC(=O)C(=O)N2CCOCC2)c1 | 24% | 19µM* | u | u | 13µM* | u
CN(C)S(=O)(=O)c1ccc(C(=O)Nc2nc(-c3cccs3)cs2)cc1 | -2% | 0% | -8% | 12µM* | -78% | -19%
CCCOc1ccc(C(=O)Nc2ccc(NC(=O)c3ccccc3)c(C)c2)cc1 | x | -1% | x | x | 15% | x
CCS(=O)(=O)N1Cc2ccccc2CC1C(=O)NCCc1ccccc1 (stereo not given) | -2% | -2% | -2% | 3% | x | 1%
COc1cc(NC(=O)C2CCN(S(=O)(=O)c3ccc4c(c3)CCCC(=O)N4)CC2)cc(OC)c1 | x | -9% | x | x | x | x
Cc1cc(C)n(CC(=O)N/N=C/c2cccs2)n1 | -2% | 17µM* | 3% | u | -7% | 7%
COc1cc(/C=C2/C(=O)NN(c3ccccc3)C2=O)cc(Br)c1O | -4% | 17µM* | -2% | 5% | x | 10%
CC(=O)Oc1c(C)cc(Cl)cc1C(=O)Nc1ccc([N+](=O)[O-])cc1Cl | -32% | u | -49% | u | -42% | u
COc1ccccc1C(=O)N/N=C/c1ccc2c(c1)OCO2 | 2.8µM* | 11µM* | u | u | x | u
C=CCOc1ccc(C2C(C(=O)c3ccc(C)o3)=C(O)C(=O)N2Cc2cccnc2)cc1 (stereo not given) | -5% | 2% | 0% | 2% | x | 0%
O=C(N/N=C/c1ccoc1)c1ccc(Cl)cc1 | 1% | u | 4% | 7% | x | 6%
COc1ccc(Cn2c(C3CC3)nc3ccc(NC(=O)c4ccco4)cc3c2=O)cc1 | 3.2µM* | 15µM* | 21% | u | u | u
Cc1ccc(-c2csc(-c3cc4c([nH]c3=O)CC(c3ccccc3)CC4=O)n2)cc1 (stereo not given) | x | 1% | x | x | -6% | x
C=CCCCCCCC=C | x | x | x | x | 0% | x
COc1cccc(-c2nn(-c3ccc(C)cc3)cc2C(=O)NCC2CCCO2)c1 (stereo not given) | -1% | 9.5µM* | 13% | -29% | x | -5%
O=C(/C=C/c1ccc(Cl)cc1Cl)c1ccc[nH]1 | 13% | 2.7µM* | 22% | u | 7% | u
CC(C)c1ccccc1NC(=O)CCc1nc2ccccc2s1 | -1% | -13% | 1% | 1% | -4% | -3%
COc1ccc2nc(N(Cc3cccnc3)C(C)=O)sc2c1 | x | -12% | x | x | x | x
